Assay outcomes from PubChem BioAssay.
ERb coact inh = inhibitors of ERβ-SRC1 coactivator interaction, primary screen, biochemical, TR-FRET, ERβ LBD, SRC-1 peptide; Estrogen receptor beta (Homo sapiens), Q92731; inhibition, % at 25.6 µM; 86,000 compounds, 1.3% hits; TR-FRET ER-beta LBD / SRC1-Cy5 peptide binding; receptor agonist-loaded with 1 µM estradiol; AID 633, 2007;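 active = compounds whose percent inhibition of the receptor-coactivator binding signal exceeds about 50% in the single-dose screen, limit read from the data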
MRP1 act = H69AR viability gain despite doxorubicin, primary screen, MRP-1 activator project, H69AR cells, CellTiter-Glo; viability rescue; 140,000 compounds, 0.61% hits; viability increase, % at 10 µM;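 active = viability gain under doxorubicin at or above a set limit, the compound median plus 3 SD, cut at about 4.7% in these data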;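 also: MRP-1 overexpressing cells given doxorubicin 25 µM after compound pretreatment; 18-22 h compound pretreatment then 72 h with doxorubicin before readout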
ERa SRC1 inh = ERα–SRC-1 coactivator interaction inhibitors, primary screen, biochemical, TR-FRET, ERα LBD, estradiol-bound. AID 629, 2007. Estrogen receptor (Homo sapiens), P03372. 86,000 compounds, 1.7% hits. inhibition, % at 25.6 µM. TR-FRET ER-alpha LBD / SRC-1 peptide; in the data active = inhibition above about 50%
Target sequence (P03372 whole entry, looked up, the tested form may be a part): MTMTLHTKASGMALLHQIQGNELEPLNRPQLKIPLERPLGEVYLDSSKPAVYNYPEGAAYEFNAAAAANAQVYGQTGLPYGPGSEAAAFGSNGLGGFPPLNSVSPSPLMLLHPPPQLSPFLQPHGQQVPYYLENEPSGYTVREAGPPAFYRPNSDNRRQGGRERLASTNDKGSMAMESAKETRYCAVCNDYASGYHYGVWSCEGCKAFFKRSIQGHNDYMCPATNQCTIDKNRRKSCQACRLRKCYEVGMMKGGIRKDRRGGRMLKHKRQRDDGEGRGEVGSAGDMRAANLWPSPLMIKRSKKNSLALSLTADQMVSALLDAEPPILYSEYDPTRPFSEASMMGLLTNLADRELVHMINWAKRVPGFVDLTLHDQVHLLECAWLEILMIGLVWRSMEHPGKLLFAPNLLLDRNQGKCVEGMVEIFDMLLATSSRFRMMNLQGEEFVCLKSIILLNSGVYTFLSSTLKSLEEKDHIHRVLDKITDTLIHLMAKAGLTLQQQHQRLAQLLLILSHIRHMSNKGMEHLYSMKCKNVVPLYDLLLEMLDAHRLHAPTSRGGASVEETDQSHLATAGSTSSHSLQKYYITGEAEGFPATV
MRP resist rev = reversal of MRP1-mediated doxorubicin resistance, primary screen, H69AR cells, doxorubicin co-treatment | 85,000 compounds, 0.04% hits | AID 602, 2007 | differential viability (reversal), % at 10 µM | H69AR cells + 2 uM doxorubicin, CellTiter-Glo, 72 h;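 active = viability drop by adding the cancer drug above about 55%, with treated viability meeting a 40% cutoff, limit read from the data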;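 also: larger differential means the compound sensitizes cells more to doxorubicin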
ERa SRC1 pot = enhancers of ERα–SRC-1 coactivator binding, primary screen, biochemical, TR-FRET, ERα LBD, low estradiol | Estrogen receptor (Homo sapiens), P03372 | TR-FRET ERalpha-LBD/SRC-Cy5 coactivator binding, 2 h; 100 = basal binding, no effect | coactivator binding (% of control), % at 25.6 µM | 86,000 compounds, 1.3% hits | AID 639, 2007; in the data active = activity above about 200%;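 also: binding measured in presence of low estradiol as agonist stimulus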
Each line names hits and unclear results; the compound was inactive in the other large screens; [ ] = dose if it differs, or a comment. This is a sample that favours compounds with a hit; in the whole collection about 2.7% have one here.

CCOC(=O)c1cnn(-c2nc(SC)nc3sc4c(c23)CCC4)c1N	ERb coact inh 60, ERa SRC1 inh 75[fluorescence artefact?]
CCC(C)[C@@H](N)C(=O)N/N=C/c1ccc2ncccc2c1 (some centres undefined)	none (no result: ERb coact inh, ERa SRC1 inh, MRP resist rev, ERa SRC1 pot)
CCC(=C(c1ccc(OC)cc1)c1ccc(OC)cc1)c1cn(CC(O)CN2CCN(C)CC2)c2ccccc12 (centres undefined)	ERa SRC1 inh 70[fluorescence artefact?]
CC(C)OC(=O)CSc1nnc(-c2ccncc2)n1N	none
COc1cccc(-c2nc(-c3ccccc3)no2)c1	none
CN(c1ccccc1C(=O)Nc1ccc2c(c1)OCCO2)S(C)(=O)=O	none
Cc1cc(NC(=O)c2cc(-c3ccccc3)on2)n(-c2ccccc2)n1	ERa SRC1 pot 529[fluorescence artefact?]
Cc1ccc(CN(Cc2ccco2)S(=O)(=O)c2ccc(S(=O)(=O)NCC3CCCO3)cc2)cc1 (centres undefined)	none (no result: ERb coact inh, ERa SRC1 inh, MRP resist rev, ERa SRC1 pot)
O=C(N/N=C/c1cc2c3c(c1O)CCCN3CCC2)c1ccccc1O	none (no result: ERb coact inh, ERa SRC1 inh, MRP resist rev, ERa SRC1 pot)
CC(C)(C)c1ccc(C(=O)NNC(=O)c2ccc(Cl)cc2)cc1	none (no result: ERb coact inh, ERa SRC1 inh, MRP resist rev, ERa SRC1 pot)
Cc1ccc(C(=O)COC(=O)CCc2ccc(S(=O)(=O)N3CCCCC3)cc2)cc1	none (no result: ERb coact inh, ERa SRC1 inh, MRP resist rev, ERa SRC1 pot)
Cc1ccc(OCCN2CCN(CC(O)Cn3c4ccccc4c4ccccc43)CC2)cc1 (centres undefined)	none (no result: ERb coact inh, ERa SRC1 inh, MRP resist rev, ERa SRC1 pot)
Cc1cccc2nc(CSC(=N)N)c(Br)n12	none (no result: ERb coact inh, ERa SRC1 inh, MRP resist rev, ERa SRC1 pot)
CCOc1cc(N2CCOCC2)c(OCC)cc1NC(=O)c1cc(-c2ccco2)nc2ccccc12	ERa SRC1 inh 75.4
CC(C)CC(OC(=O)c1cccs1)C(=O)NCc1ccco1 (centres undefined)	ERb coact inh 58.4
C=CCn1c(=O)c2c(C)c(C)sc2n2c(Nc3ccc(OC)cc3)nnc12	MRP1 act 7.7
COc1cccc([C@@H]2Oc3ccc(OC)cc3C(=O)[C@H]2OC(=O)NCc2ccc3c(c2)OCO3)c1	none (no result: ERb coact inh, ERa SRC1 inh, MRP resist rev, ERa SRC1 pot)
O=C(C1COc2ccccc2O1)N1CCc2ccccc21 (centres undefined)	ERa SRC1 pot 345[fluorescence artefact?]
Cc1ccc(-c2nnc3sc(-c4ccc5c(c4)OCCO5)nn23)cc1	ERa SRC1 pot 303 (no result: MRP1 act)
CCCCc1nnc(NC(=O)CSc2nc(=O)cc(N)n2-c2ccccc2)s1	none
COc1ccc(C(=O)Nc2ccccc2C(=O)NC(C(=O)NCc2ccco2)C(C)C)cc1 (centres undefined)	ERa SRC1 pot 242[fluorescence artefact?]
Cc1c(C(=O)N2CCC(C)CC2)sc2ncnc(N(C)c3ccccc3)c12	none
COc1cccc(-c2nnc3sc(-c4cccs4)nn23)c1	ERa SRC1 pot 251
CCOC(=O)C(C)Oc1cccc2c(=O)n(CC(=O)Nc3cccc(OC)c3)ccc12 (centres undefined)	none
CCOc1ccccc1N(CC(=O)O)S(=O)(=O)c1ccccc1	MRP1 act 4.8
CCOC(=O)c1[nH]c2ccc(Cl)cc2c1NC(=O)c1nonc1C	ERa SRC1 pot 221.4[fluorescence artefact?]
CCCOc1ccc(C(=O)Nc2cc(-c3nn4c(C)nnc4s3)ccc2C)cc1	ERa SRC1 inh 58[fluorescence artefact?]
O=C(c1ccco1)N1CCN(C(=O)c2cc(-c3ccncc3)nc3ccc(Br)cc23)CC1	none (no result: MRP1 act)
COc1ccc(C(=O)Nc2ccccc2C(=O)N(Cc2ccco2)C(C(N)=O)C(C)C)cc1 (centres undefined)	ERa SRC1 inh 57[fluorescence artefact?]
C=CCn1c(SCc2csc(C)n2)nc2sc3c(c2c1=O)CCCC3	ERa SRC1 inh 72[fluorescence artefact?]
COc1cccc(-c2cc(C(=O)Nc3cc(C)nn3-c3ccccc3)no2)c1	ERa SRC1 pot 455
COc1ccc(OC)c(NC(=O)CCN2CCCCCC2)c1	ERa SRC1 inh 51[fluorescence artefact?]
O=C(NNC(=S)Nc1cccc(C(F)(F)F)c1)c1cccc(Cl)c1	none (no result: ERb coact inh, ERa SRC1 inh, MRP resist rev, ERa SRC1 pot)
COc1ccc(N(C(=O)Cn2cnc3ccccc32)C(C(=O)NC2CCCCC2)c2ccccc2)cc1 (centres undefined)	MRP1 act 12.5 (no result: ERb coact inh, ERa SRC1 inh, MRP resist rev, ERa SRC1 pot)
N#CCSc1nc2cc(C(=O)N3CCC(C(N)=O)CC3)ccc2c2nc3ccccc3n12	MRP1 act 6.1
O=C(O)c1cc(-c2ccco2)nc2ccc(Br)cc12	ERb coact inh 61.2, ERa SRC1 inh 64.3
c1cc(CNc2ccc(N3CCOCC3)cc2)ccn1	none
Cc1nnc2sc(-c3ccncc3)nn12	MRP1 act 17
O=C(NNC1=C(C(=O)C(F)(F)F)CCC1)c1ccc(Cl)cc1	MRP1 act 6.4
N#Cc1c(SCC(N)=O)nc2c(c1-c1ccc(O)cc1)CCCC2	none
CN1C(=O)CSc2ccc(NC(=O)N3CCC(N4CCCCC4)CC3)cc21	ERb coact inh 51.3, ERa SRC1 inh 57.8
COc1ccc(-c2ocnc2C(=O)Nc2ccccc2N2CCCCC2)cc1	MRP1 act 7.2
COc1ccc(Cl)cc1C(=O)Nc1ccc2c(c1)OCO2	MRP1 act 14.8
O=C(CSc1oc(-c2ccco2)nc1S(=O)(=O)c1ccc(Cl)cc1)NCC1CCCO1 (centres undefined)	ERa SRC1 inh 54[fluorescence artefact?]
CCOc1ccc(NS(=O)(=O)c2ccc3[nH]cc(C(=O)NCC4CCCO4)c(=O)c3c2)cc1 (centres undefined)	none
COc1cc(C(=O)Nc2cnc(NC(=O)C(C)C)cc2C)cc(OC)c1OC	ERb coact inh 51.8
CC1CCc2c(sc3nc(CSc4ncn[nH]4)[nH]c(=O)c23)C1 (centres undefined)	MRP1 act 18 (no result: ERb coact inh, ERa SRC1 inh, MRP resist rev, ERa SRC1 pot)
O=C(CSc1oc(-c2ccco2)nc1S(=O)(=O)c1ccccc1)NCC1CCCO1 (centres undefined)	none (no result: ERb coact inh, ERa SRC1 inh, MRP resist rev, ERa SRC1 pot)
Cn1c(SCC(=O)Nc2sc3c(c2C#N)CCC3)nnc1C1COc2ccccc2O1 (centres undefined)	ERa SRC1 inh 66[fluorescence artefact?]
CSc1nc2sc3c(c2c(=O)[nH]1)CCC(C)C3 (centres undefined)	none
CC1N(C)c2cccc3cccc(c23)N1C	ERb coact inh 83.3[fluorescence artefact?], ERa SRC1 inh 50.9[fluorescence artefact?]
CCCCCn1c2nc3ccccc3nc2c2c(=O)n(CC3CCCO3)c(C)nc21 (centres undefined)	none (no result: MRP1 act)
CCOC(=O)C1=C(C)N=c2s/c(=C\c3ccc(OC(C)=O)cc3)c(=O)n2C1/C=C/c1ccccc1 (centres undefined)	MRP1 act 6.7 (no result: ERb coact inh, ERa SRC1 inh, MRP resist rev, ERa SRC1 pot)
COc1ccc(OC)c(NC(=O)C2CCCN2C(=O)C2CCC(C)CC2)c1 (centres undefined)	ERa SRC1 inh 91[fluorescence artefact?]
COc1ccc(-c2nnc(SCC(=O)/C(C#N)=C(\C)N)o2)cc1	ERb coact inh 75, ERa SRC1 inh 56
Cc1ccc(N/N=C(\C#N)C(N)=S)c(C)c1	MRP1 act 8.2 (no result: ERb coact inh, ERa SRC1 inh, MRP resist rev, ERa SRC1 pot)
CC(C)(C)c1ccc(-c2nnc3sc(-c4ccncc4)nn23)cc1	none (no result: ERb coact inh, ERa SRC1 inh, MRP resist rev, ERa SRC1 pot)
O=C1c2cccc(OCc3ccc(F)cc3)c2CCN1Cc1ccc(F)cc1	MRP1 act 5.6 (no result: ERb coact inh, ERa SRC1 inh, MRP resist rev, ERa SRC1 pot)
CC1CCN(Cc2ccc(NC(=O)C3CCN(c4nnc(-n5cccc5)s4)CC3)cc2)CC1	ERb coact inh 72[fluorescence artefact?], ERa SRC1 inh 85[fluorescence artefact?]
